Assay outcomes (PubChem)
Hits are enriched below; roughly 9.2% of the tested compounds scored in any of these assays.
SMN2 splice enh = qHTS Assay for Enhancers of SMN2 Splice Variant Expression; 2.8% of 210,000 active; HEK293 SMN2-luciferase splicing reporter, luminescence, 30-36 h; AID 1458, 2008; Potency, µM (series often up to 46.1 µM), inactives show top-dose activity change, positive = activation, usual class: activators; further: % of control where 0% means no effect; nearly all actives have a fitted effect of over 55% in size
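qHTS luciferase splicing reporter: luminescence rises when SMN2 exon 7 is included in transfected HEK293 cells. Compound exposure lasted 30-36 h at 37C, with 4.5 mM final sodium butyrate as control, followed by a ONE-Glo read.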
ELG1 DNA repair = qHTS screen for small molecules that inhibit ELG1-dependent DNA repair in human embryonic kidney (HEK293T) cells expressing luciferase-tagged ELG1; AID 504467, 2011; Potency, µM (series often up to 46.1 µM), for the others: at the highest dose activity change, negative = inhibition, hits mostly inhibitors; HEK293T ELG1-luciferase reporter, luminescence, 16 h; DNA damage induced by 5-fluorouridine; 2.3% of 330,000 active; further: on the % scale 0 is the no-effect control and ±100 the full control effect; nearly all actives have a fitted effect of over 55% in size
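HEK293T cells expressing luciferase-tagged ELG1 (2,000/well) received 5-Fluorouridine plus compound or DMSO for 16 hr at 37 °C. Luciferase was read by ONE-Glo luminescence after 30 min at room temperature.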
NPC1 prom act = qHTS Assay for NPC1 Promoter Activators; 2.4% of 320,000 active; AID 485313, 2010; Huh7 NPC1 promoter luciferase reporter, 24 h; Potency, µM (top dose mostly 9.22 µM), without a hit: at the highest dose activation, most hits filed as activators; further: % of control where 0% means no effect; nearly all actives have a fitted effect of over 60% in size
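Compounds in DMSO were transferred onto Huh7 NPC1-luciferase reporter cells pre-incubated 2 h; after 24 h at 37 °C, Amplite reagent was dispensed and luminescence recorded 10 min later.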
Rab9 promoter act = qHTS Assay for Rab9 Promoter Activators. Potency, µM (highest dose often 9.22 µM), inactives show at the highest dose activation, negative = inhibition, usual class: activators. AID 485297, 2010. Huh7 Rab9 promoter-luciferase reporter, luminescence, 24 h. 2.8% of 320,000 active; further: % of control where 0% means no effect; nearly all actives have a fitted effect of over 60% in size
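Stable Rab9-luc Huh7, 1500 cells/well, 2 h settle; cmpd in DMSO, 24 h, 37 °C/5% CO2; luciferase reagent 10 min RT; luminescence.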
ELG1 genotox = qHTS screen for small molecules that induce genotoxicity in human embryonic kidney (HEK293T) cells expressing luciferase-tagged ELG1; HEK293T ELG1-luciferase reporter, luminescence, 16 h; 1.3% of 330,000 active; Potency, µM (doses to about 46 µM), inactives show at the highest dose activity change, positive = activation, most hits filed as activators; further: % of control where 0% means no effect; nearly all actives have a fitted effect of over 60% in size
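Luminescence read-out: rising ELG1-luciferase signal, reflecting elevated ELG1 protein under genetic stress, flags genotoxic compounds. Cells were treated for 16 hr at 37 °C before ONE-Glo detection.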
FLuc modulator = qHTS profiling assay for firefly luciferase inhibitor/activator using purifed enzyme and Km concentrations of substrates (counterscreen for miR-21 project). purified FLuc, Km substrates, luminescence inhibition. Luciferin 4-monooxygenase (Photinus pyralis), P08659. Potency, µM (titrated, usually from 57.5 µM), for inactives: at the top dose activity change, negative = inhibition, actives largely listed as inhibitors. 6.9% of 360,000 active;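 further: plate controls were vehicle for no effect and reference inhibitor for full effect; nearly all actives have a fitted effect of over 55% in size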
Target sequence (P08659 whole entry, looked up): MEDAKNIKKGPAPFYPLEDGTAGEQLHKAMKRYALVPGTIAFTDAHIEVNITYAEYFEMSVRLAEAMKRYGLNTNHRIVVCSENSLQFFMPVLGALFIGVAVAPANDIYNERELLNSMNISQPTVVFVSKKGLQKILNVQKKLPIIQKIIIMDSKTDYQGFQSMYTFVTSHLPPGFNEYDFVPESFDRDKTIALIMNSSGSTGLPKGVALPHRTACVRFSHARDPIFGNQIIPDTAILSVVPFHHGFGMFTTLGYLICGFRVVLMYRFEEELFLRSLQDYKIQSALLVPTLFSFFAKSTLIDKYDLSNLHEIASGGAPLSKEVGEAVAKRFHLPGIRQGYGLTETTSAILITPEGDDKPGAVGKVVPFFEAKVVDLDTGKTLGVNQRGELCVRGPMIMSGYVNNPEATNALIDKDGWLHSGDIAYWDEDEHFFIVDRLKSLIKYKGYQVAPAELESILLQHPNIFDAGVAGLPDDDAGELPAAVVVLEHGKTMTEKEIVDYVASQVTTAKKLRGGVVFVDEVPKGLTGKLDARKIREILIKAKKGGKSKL
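Purified P. pyralis luciferase, 10 nM final, with Km-level 10 uM D-luciferin and 10 uM ATP in 50 mM Tris acetate pH 7.5, 10 mM Mg acetate, 0.01% Tween-20, 0.05% BSA; 6-point qHTS titration about 60 µM downward; luminescence read.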
* hit, by the source's call; ? = inconclusive; . = no result given; [ ] = remark or other dose. The call rests on the fitted dose curve; in most records, active means well fitted curve in the direction sought with a large enough effect; inconclusive means small, poorly fitted or top-dose-only effect, or another doubt; inactive means no such curve, though single readings can be large; an effect the other way counts as inactive or inconclusive. Potency means the concentration at half of the fitted maximal effect.

SMILES	SMN2 splice enh	ELG1 DNA repair	NPC1 prom act	Rab9 promoter act	ELG1 genotox	FLuc modulator
CCOc1ncccc1C(=O)OCc1cc(=O)oc2c(C)c(C)ccc12	-5%	-2%	-2%	-6%	0%	3µM*
COc1ccc(OC)c(NC(=O)c2cc3n(n2)C(C(F)(F)F)CC(c2ccc4c(c2)OCO4)N3)c1 (stereo not given)	-24%	5%	-2%	-4%	13%	0%
NC(=O)C1CCN(C(=O)c2cc3c(s2)CCCC3)CC1	.	?	1.8µM*	1.4µM*	15%	-14%
COC(=O)c1c(C(=O)OC)c2ccccn2c1C(=O)c1ccc([N+](=O)[O-])cc1	.	?	0%	-9%	-6%	1%
CC(C)(C)c1ccccc1NC(=O)c1ccc2c(c1)SC1=NS(=O)(=O)CCN12	.	21µM*	1%	-4%	-11%	-3%
O=C(Nc1ccc(F)c(Cl)c1)c1cc(-c2ccco2)on1	.	0%	-3%	2%	5%	?
CN(Cc1ccccc1)c1nc(-c2ccc(F)cc2)cc(C(F)(F)F)n1	-6%	.	.	.	.	1%
COc1ccccc1OCc1nc(-c2cccc(C)c2)no1	?	.	.	.	.	8.5µM*
CCOC(=O)c1sc(Nc2ccc(OCC)cc2)nc1C	.	-3%	-2%	-1%	7%	?
C=CCC1(NCc2ccco2)CCN(CC)CC1	-27%	3%	0%	-14%	-10%	-1%
CC1(C)Cc2c(C#N)c(NCCN3CCOCC3)nc(-c3ccccc3)c2CO1	.	8.2µM*	1%	0%	0%	-1%
Cc1cc(C(=O)COC(=O)c2ccc[nH]c2=O)c(C)n1C1CC1	?	?	?	3.5µM*	?	4.8µM*
O=C(Nc1ccc(F)cc1)N1CCCCCC1	.	?	13%	8%	17%	-19%
COc1cc(NC(=O)c2cc3nc(C)cc(C)n3n2)c(OC)cc1Cl	11µM*	?	2.5µM*	1.3µM*	?	3µM*
Cc1nnc(N2CCN(C(=O)NC(C)C)CC2)c2nn(-c3ccccc3)c(C)c12	.	.	.	.	.	7%
O=C(NCC(=O)N1CCCCC1)c1ccc(Cl)cc1Cl	?	?	?	4µM*	16µM*	19µM*
CCOC(=O)c1cnc(NCc2ccccc2OC)c2ccccc12	.	.	.	.	.	-12%
CC(C)CN(C(=O)Cn1nnc(-c2ccc(F)cc2)n1)C1CCS(=O)(=O)C1 (stereo not given)	.	7%	-3%	2%	5%	6%
COc1ccc(CN=C2NN=C(c3ccc(Cl)cc3)CS2)cc1	20µM*	?	3.5µM*	3.5µM*	?	7.6µM*
NC(=O)c1cc(C(=O)c2ccccc2Cl)c[nH]1	-2%	-14%	-3%	-1%	-2%	2%
Cc1ccc(C(=O)CSc2ncnc3ccccc23)o1	11%	?	4µM*	4µM*	12%	13µM*
Cc1ccc2occ(CC(=O)Nc3c(C(=O)Nc4ccc(Cl)cc4)oc4ccccc34)c2c1	37%	.	.	.	.	-16%
O=C(CSc1nc2ccccc2s1)c1ccc(O)cc1O	.	?	?	0%[1.84 µM]	10%	13µM*
C#CCNC(=O)/C=C/c1ccc(OC)cc1	14µM*	?	28%	?	?	21µM*
Cc1cccn2cc(-c3ccccc3)nc12	11µM*	?	1.6µM*	1.8µM*	?	3µM*
SMILES	SMN2 splice enh	ELG1 DNA repair	NPC1 prom act	Rab9 promoter act	ELG1 genotox	FLuc modulator
CC(C)(C)SCCNC(=O)CN(c1ccccc1)S(=O)(=O)c1ccc(F)cc1	.	8%	1%	-9%	4%	-1%
CN(C(=O)c1ccc2c(c1)OCO2)C1(C(=O)NC2CCCC2)CCCCC1	2%	-1%	2%	-3%	-4%	1%[2.3 µM]
Cc1cccc2nc(C(=O)Nc3cccc(C(=O)NC4CC4)c3)cn12	.	?	?	3.2µM*	11%	2.4µM*
COc1ccc(C(=O)O/N=C(\C)c2cnccn2)cc1	7%	11%	0%	-1%	2%	11µM*
COc1ccc(/C=C/C(=O)CC(=O)/C=C/c2cccc(O)c2OC)cc1O	21%	.	.	.	.	.
CC(C)(C)Nc1nc(-c2ccc3c(c2)CCN3C(=O)C2CC2)cs1	.	?	1.8µM*	?	?	3µM*
Cc1ccnc(NC(=O)c2cccc(OC(F)F)c2)n1	.	?	2%	12%	14%	?
CCOC(=O)c1sc2nc(C)nc(NCc3ccc(Cl)cc3)c2c1C	.	12µM*	-5%	-7%	-6%	1%
Cc1c(NC(=O)CSc2nnc3c4ccccc4n(CCc4ccccc4)c3n2)c(=O)n(-c2ccccc2)n1C	3.2µM*	?	-5%	13%	-12%	6%
